Source: PubChem BioAssay (NCI)
The panel holds about 83,000 compounds, 20% with a hit somewhere; the sample as a whole holds those more often.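 For each line, cells grew in 96-well plates with the test compound present at a single concentration for 48 hours.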 Activity calls are given as the source filed them. Rule for the calls: active = growth percent below 10; inactive = the rest.

Assays:
Test in all cases: NCI-60 one-dose screen, 48 h (100 = growth as untreated, 0 = no growth, -100 = all killed)
Conditions in all cases: 10 µM unless noted
HCT-15 colon = system: HCT-15 colon
HT29 colon = system: HT29 colon
SNB-75 CNS = system: SNB-75 CNS
SNB-19 CNS = system: SNB-19 CNS
U251 CNS = system: U251 CNS
PC-3 prostate = system: PC-3 prostate
SK-MEL-5 melanoma = system: SK-MEL-5 melanoma
UACC-62 melanoma = system: UACC-62 melanoma
LOX IMVI melanoma = system: LOX IMVI melanoma
SK-MEL-28 melanoma = system: SK-MEL-28 melanoma
SK-MEL-2 melanoma = system: SK-MEL-2 melanoma
EKVX NSCLC = system: EKVX NSCLC
SN12C renal = system: SN12C renal
UO-31 renal = system: UO-31 renal
TK-10 renal = system: TK-10 renal
ACHN renal = system: ACHN renal
CAKI-1 renal = system: CAKI-1 renal
A498 renal = system: A498 renal
CCRF-CEM leukemia = system: CCRF-CEM leukemia
MOLT-4 leukemia = system: MOLT-4 leukemia

Measured: growth

Cc1cc(-c2ccc(N=Nc3c(S(=O)(=O)O)cc4cc(S(=O)(=O)O)cc(O)c4c3O)c(C)c2)ccc1N=Nc1c(S(=O)(=O)O)cc2cc(S(=O)(=O)O)cc(O)c2c1O
inactive: HCT-15 colon 109% | HT29 colon 103% | SNB-75 CNS 82.4% | SNB-19 CNS 106% | U251 CNS 101% | PC-3 prostate 93.6% | SK-MEL-5 melanoma 101% | UACC-62 melanoma 114% | LOX IMVI melanoma 107% | SK-MEL-28 melanoma 110% | SK-MEL-2 melanoma 90.6% | EKVX NSCLC 79.6% | SN12C renal 116% | UO-31 renal 73.9% | TK-10 renal 115% | ACHN renal 101% | CAKI-1 renal 78.1% | A498 renal 122% | CCRF-CEM leukemia 102% | MOLT-4 leukemia 127%

CN(C)CCCN1c2ccccc2CCc2ccccc21
inactive: HCT-15 colon 96.6% | HT29 colon 83.5% | SNB-75 CNS 50.8% | SNB-19 CNS 94.1% | U251 CNS 91.6% | PC-3 prostate 82.8% | SK-MEL-5 melanoma 75.3% | UACC-62 melanoma 94% | LOX IMVI melanoma 106% | SK-MEL-28 melanoma 102% | SK-MEL-2 melanoma 105% | EKVX NSCLC 107% | SN12C renal 80.1% | UO-31 renal 83.2% | TK-10 renal 93.3% | ACHN renal 91.4% | CAKI-1 renal 84.6% | A498 renal 124% | CCRF-CEM leukemia 97.6%

NC(=O)c1ccc[n+](Cc2ccccc2)c1
inactive: HCT-15 colon 96.7% | HT29 colon 101% | SNB-75 CNS 95.1% | SNB-19 CNS 106% | U251 CNS 92.8% | PC-3 prostate 94.6% | SK-MEL-5 melanoma 97.6% | UACC-62 melanoma 99.7% | LOX IMVI melanoma 95.6% | SK-MEL-28 melanoma 103% | SK-MEL-2 melanoma 110% | EKVX NSCLC 94% | SN12C renal 101% | UO-31 renal 93.8% | TK-10 renal 108% | ACHN renal 103% | CAKI-1 renal 97.9% | A498 renal 74.5% | CCRF-CEM leukemia 93.9% | MOLT-4 leukemia 49%

COc1cc(/C=N/NC(=O)Cn2c(-c3ccc(C)o3)nc3ccccc32)ccc1OCc1ccccc1
inactive: HCT-15 colon 74.1% | HT29 colon 87.2% | SNB-75 CNS 83.2% | SNB-19 CNS 79.6% | U251 CNS 88.5% | PC-3 prostate 63.1% | SK-MEL-5 melanoma 76.6% | UACC-62 melanoma 77.8% | LOX IMVI melanoma 88.1% | SK-MEL-28 melanoma 99.1% | SK-MEL-2 melanoma 94.5% | EKVX NSCLC 75.2% | SN12C renal 95.4% | UO-31 renal 61.8% | TK-10 renal 93.4% | ACHN renal 85.4% | CAKI-1 renal 82.6% | A498 renal 78.5% | CCRF-CEM leukemia 80.6% | MOLT-4 leukemia 50.2%

NC(=O)N/N=C\c1ccc([N+](=O)[O-])o1
inactive: HCT-15 colon 92.5% | HT29 colon 111% | SNB-75 CNS 84.3% | SNB-19 CNS 113% | U251 CNS 93% | PC-3 prostate 85.2% | SK-MEL-5 melanoma 107% | UACC-62 melanoma 103% | LOX IMVI melanoma 91.5% | SK-MEL-28 melanoma 106% | SK-MEL-2 melanoma 114% | EKVX NSCLC 75.2% | SN12C renal 104% | UO-31 renal 85.2% | TK-10 renal 113% | ACHN renal 98.8% | CAKI-1 renal 86.9% | A498 renal 90.1% | CCRF-CEM leukemia 19.9%

CCOC(=O)Nc1ccc2nc(N3CCCCCC3)sc2c1
active: HT29 colon 6.49% | SNB-75 CNS -8.82%
inactive: HCT-15 colon 24.7% | SNB-19 CNS 33.6% | U251 CNS 22.8% | PC-3 prostate 25% | SK-MEL-5 melanoma 11.5% | UACC-62 melanoma 26% | LOX IMVI melanoma 44.4% | SK-MEL-28 melanoma 42.6% | SK-MEL-2 melanoma 36.8% | EKVX NSCLC 59.9% | SN12C renal 44.2% | UO-31 renal 39.2% | TK-10 renal 51.1% | ACHN renal 61.9% | CAKI-1 renal 27.2% | A498 renal 54.7% | CCRF-CEM leukemia 16.7%

CCCCCCCCCCCC1=NC(C)(C)CN1C(C)C
active: HT29 colon 0.372% | SK-MEL-5 melanoma -24.7% | UACC-62 melanoma -51.3% | SK-MEL-28 melanoma -54.7%
inactive: HCT-15 colon 11.8% | SNB-75 CNS 52% | SNB-19 CNS 86.7% | U251 CNS 37% | PC-3 prostate 34.6% | LOX IMVI melanoma 34.6% | SK-MEL-2 melanoma 60.9% | EKVX NSCLC 57.5% | SN12C renal 61% | UO-31 renal 38% | TK-10 renal 81.6% | ACHN renal 61.6% | CAKI-1 renal 46.6% | A498 renal 76.7% | CCRF-CEM leukemia 29.3%

NNC(=O)CSc1nc2scc(-c3ccccc3)c2c(=O)n1-c1ccccc1
inactive: HCT-15 colon 101% | HT29 colon 121% | SNB-75 CNS 88.3% | SNB-19 CNS 107% | U251 CNS 103% | PC-3 prostate 80.5% | SK-MEL-5 melanoma 88.4% | UACC-62 melanoma 90.2% | LOX IMVI melanoma 78.7% | SK-MEL-28 melanoma 111% | SK-MEL-2 melanoma 101% | EKVX NSCLC 103% | SN12C renal 101% | UO-31 renal 76.2% | TK-10 renal 178% | ACHN renal 103% | CAKI-1 renal 106% | A498 renal 87.4%
